# High-throughput results deposited in PubChem by Sanford-Burnham Center for Chemical Genomics.
# PLAP act – PLAP enzyme activators, biochemical, luminescence, HTS; Alkaline phosphatase, placental type (Homo sapiens), P05187; purified PLAP enzyme, luminescent substrate read-out; hits give high values; activation fold at 20 µM; actives 1.2% (n = 96,000); in the data active = activation fold above about 2
# CYP2C9 inhib – blockers of cytochrome P450 2C9 activity – biochemical, luminescence, ADME assay, primary screen | P11712 | CYP2C9 Supersomes, luciferin-H conversion | inhibition, % at 5 µM | actives 20% (n = 96,000) | AID 777, 2007;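 active = blocking of liver enzyme CYP2C9 beyond about 50% at 5 µM, limit read from the data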
# Target sequence (P11712 whole entry, looked up): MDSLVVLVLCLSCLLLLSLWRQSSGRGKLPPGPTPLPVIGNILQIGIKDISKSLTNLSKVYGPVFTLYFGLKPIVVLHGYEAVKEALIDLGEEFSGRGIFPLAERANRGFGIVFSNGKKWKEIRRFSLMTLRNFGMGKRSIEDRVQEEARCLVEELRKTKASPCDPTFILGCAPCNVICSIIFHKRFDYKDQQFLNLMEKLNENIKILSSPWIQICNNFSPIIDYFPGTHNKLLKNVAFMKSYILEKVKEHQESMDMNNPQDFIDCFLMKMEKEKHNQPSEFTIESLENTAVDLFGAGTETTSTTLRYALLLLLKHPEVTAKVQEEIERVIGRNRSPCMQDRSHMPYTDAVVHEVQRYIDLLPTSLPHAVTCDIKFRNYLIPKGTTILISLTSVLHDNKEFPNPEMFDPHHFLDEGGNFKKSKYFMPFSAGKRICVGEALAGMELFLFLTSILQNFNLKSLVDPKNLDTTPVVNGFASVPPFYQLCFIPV
# CYP2C19 inh – blockers of cytochrome P450 2C19 activity – biochemical, luminescence, ADME assay, primary screen; P33261; CYP2C19 Supersomes, luciferin-H EGE luminescence, 30 min; inhibition, % at 5 µM; actives 21% (n = 96,000); AID 778, 2007;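 active = CYP2C19 inhibition above a set limit at 5 µM in the primary screen, cut at about 50% in these data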;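 also: plate controls were negative control wells for no effect and 2.5 mM tranylcypromine positive control for full effect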
# CYP2C19 act – human CYP2C19 activators, primary screen, biochemical, luminescence; Cytochrome P450 2C19 (Homo sapiens), P33261; recombinant CYP2C19, luciferin-H EGE luminescence; hits give high values; 0 = fully inhibited enzyme, 1 = untreated enzyme; activation factor at 5 µM; 96,000 tested, under 10 active;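 active = activation factor of at least 2 at 5 µM in the primary screen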;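 also: 0 = wells with 2.5 mM tranylcypromine and 1 = vehicle-only wells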
# CYP2C9 act – human CYP2C9 activators, primary screen, biochemical, luminescence | actives 1.4% (n = 96,000) | Cytochrome P450 2C9 (Homo sapiens), P11712 | AID 1024, 2008 | recombinant CYP2C9, luciferin-H conversion; hits give high values; factor 1 = untreated enzyme, 0 = blocked | activation factor at 5 µM;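 active = activation factor of 2 or more for CYP2C9 at a 5 µM dose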;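 also: 0 = sulfaphenazole-blocked wells and 1 = vehicle-only wells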
# Active calls of the source: *. The list is not random: actives were taken first. Their share in the collection is about 31%.
SMILES,PLAP act,CYP2C9 inhib,CYP2C19 inh,CYP2C19 act,CYP2C9 act
COc1ccc(NC(=S)NCCSc2ccc(Cl)cc2)c(OC)c1,1.2,-48.9,44.5,0.6,1.5
CC(C)CCNC(=O)c1ccc2c(c1)N(Cc1ccccc1)C(=O)CS2=O (stereo unspecified),1.3,50.3*,13.0,0.9,0.5
COC(=O)c1ccc(CSc2nc3ccc(Cl)cc3[nH]2)o1,1.7,79.9*,54.4*,0.5,0.2
Cc1cc(C)cc(N2CC(c3nc4ccccc4n3C)CC2=O)c1 (stereo unspecified),1.2,-36.3,12.0,0.9,1.4
O=C(CSc1nnc(CCc2nc3ccccc3[nH]2)n1-c1ccccc1)NCc1ccco1,2*,75.4*,30.7,0.7,0.2
O=C(Cn1c(NCCO)nc2ccccc21)c1ccc(Cl)cc1,1,4.7,7.7,0.9,1
N#CCC(=O)N1CCCCCC1,1,25.8,30.3,0.7,0.7
Cc1ccc(OCc2nnc(NC(=O)c3ccco3)s2)c(C)c1,1.2,20.3,-10.9,1.1,0.8
CCCC(=O)Nc1ccc(NC(=O)c2ccccc2OC)cn1,1.2,-219.7,51.2*,0.5,3.2*
CC(CCc1ccc(O)cc1)N(C)CCc1ccccc1 (stereo unspecified),0.9,-21.2,7.9,0.9,1.2
Cc1cccc(-n2nc(C)cc2N)c1,1,-12.7,-6.5,1.1,1.1
Cc1ccc(S(=O)(=O)N(C)CC(=O)O/N=C(\N)c2ccc([N+](=O)[O-])cc2)cc1,0.7,-32.4,-7.0,1.1,1.3
CC(Nc1cc(N2CCCC2)ccc1[N+](=O)[O-])c1ccccc1 (stereo unspecified),1,7.2,-3.8,1,0.9
CC(=O)c1cccc(NC(=O)N2CCCC2C(=O)Nc2cccc(C)c2)c1 (stereo unspecified),0.9,53.0*,45.0,0.6,0.5
CC1CC(C)CN(S(=O)(=O)c2cccc(C(=O)OCCN3CCCC3=O)c2)C1 (stereo unspecified),1.7,-4.3,4.3,1,1
O=C(NCCNS(=O)(=O)c1cccc(C(F)(F)F)c1)c1cc(OCC(F)(F)F)ccc1OCC(F)(F)F,0.9,15.6,79.6*,0.2,0.8
CS(=O)c1nc(-c2ccc(Br)cc2)cc(-c2ccccc2)c1C#N (stereo unspecified),0.8,82.6*,57.0*,0.4,0.2
CCCCn1cc(SCC(=O)O)c2ccccc21,1.3,32.7,4.4,1,0.7
CCOC1=NC(C(=O)O)c2ccccc2/C(=C(/C)Cl)N1 (stereo unspecified),0.9,21.5,29.5,0.7,0.8
CCOC(=O)c1cnn(CC2CCCCC2)c1N,1.1,92.4*,60.5*,0.4,0.1
CN1CCN(c2ccc(C(=O)c3ccc(F)cc3)cc2)CC1,1.4,5.9,51.6*,0.5,0.9
CCOC(=O)C(Sc1cc(C)nc(N)n1)C(C)=O (stereo unspecified),1,2.9,-8.0,1.1,1
COc1ccc(CCNc2nc3ccccc3n3nnnc23)cc1OC,0.8,8.3,32.1,0.7,0.9
O=C(CC1Sc2ccccc2NC1=O)Nc1cccc(C(=O)O)c1 (stereo unspecified),1.1,15.7,-10.5,1.1,0.8
CC(NC(=O)c1ccco1)C(c1cccs1)N1CCN(c2ccccc2)CC1 (stereo unspecified),1.2,25.1,55.8*,0.4,0.7
SMILES,PLAP act,CYP2C9 inhib,CYP2C19 inh,CYP2C19 act,CYP2C9 act
CCOc1cc(Cl)c(S(=O)(=O)NCc2ccccn2)cc1Cl,1.6,-29.8,23.4,0.8,1.3
Cc1ccc(NC(=O)Cc2nnc(SCC(=O)c3ccc(Br)cc3)n2C)cc1Cl,0.8,11.5,-8.8,1.1,0.9
O=C(O)CSc1nnc(-c2ccncc2)n1-c1ccc(Cl)cc1,1.2,51.2*,8.6,0.9,0.5
Cn1c(=O)cc(SCC(=O)N2CCN(c3ccccn3)CC2)c2ccccc21,1.6,62.4*,15.0,0.8,0.4
CCN(CC)CCCN(Cc1cc2cc(OC)ccc2[nH]c1=O)C(=O)Nc1ccc(F)cc1,1.4,84.4*,62.3*,0.4,0.2
Cc1sc2nc(SCC(=O)N3CCCC3)[nH]c(=O)c2c1C,1.1,24.2,-0.6,1,0.8
CCn1c(=O)n(CC)c2cc(S(=O)(=O)Nc3ccccc3C)c(C)cc21,0.9,75.5*,71.6*,0.3,0.2
CCOC(=O)c1[nH]c(CSc2nnnn2-c2ccccc2C)c(C(=O)OCC)c1C,1.2,54.0*,36.2,0.6,0.5
Cc1ccc(S(=O)(=O)N=S(CC2CC2(Cl)Cl)CC2CC2(Cl)Cl)cc1 (stereo unspecified),1.8,43.9,62.3*,0.4,0.6
COc1ccc(-c2nn(C)c(=O)c3ccccc23)cc1NC(=O)Cn1nc(-c2ccccc2)c2ccccc2c1=O,1.2,72.3*,44.8,0.6,0.3
CCCC1=C(C(=O)OCC)C(c2ccc(F)cc2)n2ncnc2N1 (stereo unspecified),0.9,75.5*,54.8*,0.5,0.2
CC1(C)NC(=O)N(CC(O)COc2ccccc2-c2ccccc2)C1=O (stereo unspecified),1.6,86.6*,99.2*,0,0.1
COc1ccc(NC(=O)c2cc(-c3cc(C)cc(C)c3O)n[nH]2)cc1Cl,1,10.3,39.2,0.6,0.9
CC(C)C(=O)c1cn(CC(=O)NCC2CCCO2)c2ccccc12 (stereo unspecified),1,13.0,20.5,0.8,0.9
CCc1ccc2[nH]c(=O)c(CN(Cc3ccc(OC)cc3)Cc3nnnn3CCOC)cc2c1,1.4,57.0*,54.6*,0.5,0.4
O=C(O)CONC(=O)c1cc(OCC(F)(F)F)ccc1OCC(F)(F)F,1.1,-2.7,-0.9,1,1
CCOC(=O)c1[nH]c(=O)[nH]c1COC(=O)c1cc2ccccc2o1,2.2*,57.0*,12.5,0.9,0.4
Cc1ccc(S(=O)(=O)Nc2cc(C)c(O)c(S(=O)(=O)c3ccc(C)cc3)c2)cc1,1.2,76.7*,36.5,0.6,0.2
Cn1c(CSc2ccccc2)c(C#N)c2ccccc21,0.8,-25.8,75.2*,0.2,1.3
COc1ccc(C(=O)Nc2ccc3c4c(cccc24)CC3)cc1,1.1,-124.8,2.7,1,2.2*
CCC(=O)N1CCN(c2ccc(Cl)cc2NC(=O)c2ccc(N3CCCC3)c([N+](=O)[O-])c2)CC1,1.4,36.0,41.5,0.6,0.6
O=C(CNS(=O)(=O)c1ccccc1)Nc1ccc(C(F)(F)F)cc1,1.1,29.9,50.6*,0.5,0.7
COc1cccc(CN(Cc2cccnc2)S(=O)(=O)c2ccc(-n3cnnn3)c(C)c2)c1OC,1.6,43.8,78.0*,0.2,0.6
